For some of these results: Results with a measured potency or affinity are listed apart.
Columns and labels:
Design in all cases: scale not given: direction of the effect not stated beside the values
[1] = target: Protein translocase subunit SecA (Escherichia coli (strain K12)) (UniProt P10408); assay: Assay to Identify E. coli SecA ATPase Inhibitors; assay type: functional; conditions: 30 µM
[2] = target: T1, Ubiquitin-activating enzyme e1, putative (Leishmania donovani (strain BPK282A1)) (UniProt E9BSI1); assay: Leishmania donovani Ubiquitin Activating Enzyme (LdE1); assay type: functional; conditions: 30 µM
T1 sequence (whole entry): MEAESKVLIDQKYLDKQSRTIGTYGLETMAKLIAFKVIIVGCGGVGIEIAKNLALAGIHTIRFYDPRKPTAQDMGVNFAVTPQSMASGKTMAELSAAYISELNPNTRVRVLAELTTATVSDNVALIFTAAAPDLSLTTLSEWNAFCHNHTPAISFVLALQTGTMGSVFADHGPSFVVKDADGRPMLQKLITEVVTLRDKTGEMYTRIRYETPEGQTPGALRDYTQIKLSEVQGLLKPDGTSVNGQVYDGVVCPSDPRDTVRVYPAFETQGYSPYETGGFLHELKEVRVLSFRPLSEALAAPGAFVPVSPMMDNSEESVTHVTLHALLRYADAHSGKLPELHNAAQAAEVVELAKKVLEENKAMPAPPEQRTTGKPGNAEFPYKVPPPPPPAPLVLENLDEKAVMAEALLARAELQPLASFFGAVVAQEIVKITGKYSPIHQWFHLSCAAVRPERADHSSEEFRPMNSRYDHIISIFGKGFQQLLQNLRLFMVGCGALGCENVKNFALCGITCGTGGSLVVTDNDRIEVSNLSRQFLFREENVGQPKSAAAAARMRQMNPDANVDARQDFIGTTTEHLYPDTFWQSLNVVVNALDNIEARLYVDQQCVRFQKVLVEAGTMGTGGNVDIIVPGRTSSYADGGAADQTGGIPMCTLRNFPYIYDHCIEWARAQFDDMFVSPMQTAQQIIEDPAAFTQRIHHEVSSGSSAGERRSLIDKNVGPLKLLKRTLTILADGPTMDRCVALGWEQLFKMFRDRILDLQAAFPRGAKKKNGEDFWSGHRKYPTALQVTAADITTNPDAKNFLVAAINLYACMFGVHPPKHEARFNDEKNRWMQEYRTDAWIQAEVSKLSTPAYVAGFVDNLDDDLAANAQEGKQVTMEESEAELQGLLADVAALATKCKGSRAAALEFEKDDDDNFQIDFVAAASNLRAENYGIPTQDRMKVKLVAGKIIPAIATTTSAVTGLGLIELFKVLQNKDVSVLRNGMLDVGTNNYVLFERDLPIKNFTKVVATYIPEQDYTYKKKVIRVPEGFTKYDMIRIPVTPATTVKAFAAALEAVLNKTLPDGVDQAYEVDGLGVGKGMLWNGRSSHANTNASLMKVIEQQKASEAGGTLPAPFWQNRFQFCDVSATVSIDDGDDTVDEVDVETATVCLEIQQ

[3] = target: AMP-activated protein kinase, AMPK (Homo sapiens) (UniProt P54646+O43741+P54619+Q9UGJ0+Q9Y478+Q13131+Q9UGI9); assay: AMP-dependent Kinase enzyme assay. An in vitro enzyme assay that detects ADP turnover that is directly proportional to AMPK activity. This uses naive AMPK that is activated during the assay with MK-8722; assay type: functional; conditions: 30 µM
[4] = target: Sialic acid-binding Ig-like lectin 9 (Homo sapiens) (UniProt Q9Y336); assay: Hs-Siglec9 ALPHAscreen SOP 20170721; conditions: 10 µM
Chain of Sialic acid-binding Ig-like lectin 9 (Homo sapiens) (Q9Y336 whole entry): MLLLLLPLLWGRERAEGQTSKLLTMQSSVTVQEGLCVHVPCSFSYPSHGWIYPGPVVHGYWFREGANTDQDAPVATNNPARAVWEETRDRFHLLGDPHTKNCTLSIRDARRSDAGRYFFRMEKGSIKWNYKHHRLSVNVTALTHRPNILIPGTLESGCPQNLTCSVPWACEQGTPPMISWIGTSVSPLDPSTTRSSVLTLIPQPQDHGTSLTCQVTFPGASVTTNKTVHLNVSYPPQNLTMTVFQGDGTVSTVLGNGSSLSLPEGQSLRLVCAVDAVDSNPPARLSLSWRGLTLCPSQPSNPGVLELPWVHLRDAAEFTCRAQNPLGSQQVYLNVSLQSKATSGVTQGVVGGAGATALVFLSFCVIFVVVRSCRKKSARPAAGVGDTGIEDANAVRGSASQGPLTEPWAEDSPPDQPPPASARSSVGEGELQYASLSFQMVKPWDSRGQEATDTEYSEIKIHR

Trypanosoma cruzi = assay: Trypanosoma cruzi phosphomannomutase and mannose-1-phosphate guanylyltransferase assay; assay type: functional; conditions: 10 µM
[5] = target: T2, Arginase-2, mitochondrial (Homo sapiens) (UniProt P78540); assay: in vitro enzyme assay to detect the production of urea directly proportional to the activity of Arginase II; assay type: functional; conditions: 33.3 µM; further: in the data most compounds retested in dose-response had high values
T2 sequence (whole entry): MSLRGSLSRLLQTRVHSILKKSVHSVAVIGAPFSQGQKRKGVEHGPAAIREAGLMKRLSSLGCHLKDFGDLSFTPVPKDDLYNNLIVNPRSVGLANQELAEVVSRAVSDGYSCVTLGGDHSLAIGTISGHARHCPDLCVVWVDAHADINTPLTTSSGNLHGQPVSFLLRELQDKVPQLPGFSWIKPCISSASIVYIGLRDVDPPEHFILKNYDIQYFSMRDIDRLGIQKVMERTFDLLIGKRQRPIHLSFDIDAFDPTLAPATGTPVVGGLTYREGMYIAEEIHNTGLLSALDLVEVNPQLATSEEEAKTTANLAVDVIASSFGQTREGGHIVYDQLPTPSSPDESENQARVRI

[6] = target: T3, Proteasome subunit beta (Trypanosoma cruzi) (UniProt O96673); assay: Trypanosoma cruzi proteasome chymotrypsin-like activity (TcProtChymo) assay.; further: in the data most compounds retested in dose-response had high values; assay type: functional; conditions: 9.37 µM
T3 sequence (whole entry): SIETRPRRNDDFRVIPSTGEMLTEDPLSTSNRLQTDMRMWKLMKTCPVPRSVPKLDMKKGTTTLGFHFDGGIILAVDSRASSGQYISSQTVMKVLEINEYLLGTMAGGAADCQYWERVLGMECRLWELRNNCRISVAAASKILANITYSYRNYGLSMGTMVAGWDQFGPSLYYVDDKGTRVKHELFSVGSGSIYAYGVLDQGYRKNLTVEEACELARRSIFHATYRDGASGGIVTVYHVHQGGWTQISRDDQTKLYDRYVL

Homo sapiens = species: Homo sapiens; assay: To identify inhibition of the IFN signalling (Jak-Stat) pathway via expression of an eGFP reporter gene under the control of an IFN-stimulated response element (ISRE) containing MxA promoter.; assay type: functional; conditions: 30 µM
[7] = target: T4, Tyrosyl-tRNA synthetase, putative (Trypanosoma cruzi (strain CL Brener)) (UniProt Q4DSP6); assay: Trypanosoma cruzi tyrosyl tRNA synthetase (TcYRS) _High Tyrosine SOP; assay type: functional; conditions: 30 µM; further: in the data most compounds retested in dose-response had high values
T4 sequence (whole entry): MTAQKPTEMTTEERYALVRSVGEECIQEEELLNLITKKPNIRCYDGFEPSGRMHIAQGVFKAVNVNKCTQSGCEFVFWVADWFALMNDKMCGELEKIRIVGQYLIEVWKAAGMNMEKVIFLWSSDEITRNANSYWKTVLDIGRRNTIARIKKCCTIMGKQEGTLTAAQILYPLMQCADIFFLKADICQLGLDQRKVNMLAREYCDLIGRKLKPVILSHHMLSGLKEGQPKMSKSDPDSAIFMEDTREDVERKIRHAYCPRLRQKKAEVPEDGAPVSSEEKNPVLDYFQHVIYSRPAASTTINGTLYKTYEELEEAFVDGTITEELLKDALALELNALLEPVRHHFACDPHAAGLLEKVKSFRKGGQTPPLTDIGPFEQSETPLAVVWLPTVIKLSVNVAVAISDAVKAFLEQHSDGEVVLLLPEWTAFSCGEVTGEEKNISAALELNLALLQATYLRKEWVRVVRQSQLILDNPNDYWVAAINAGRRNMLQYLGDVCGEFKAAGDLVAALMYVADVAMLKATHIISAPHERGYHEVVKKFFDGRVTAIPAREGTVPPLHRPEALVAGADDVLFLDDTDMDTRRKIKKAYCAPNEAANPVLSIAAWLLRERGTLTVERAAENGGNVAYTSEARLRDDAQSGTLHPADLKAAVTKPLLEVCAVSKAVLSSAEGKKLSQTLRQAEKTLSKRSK

[8] = target: T4, Tyrosyl-tRNA synthetase, putative (Trypanosoma cruzi (strain CL Brener)); assay: Trypanosoma cruzi tyrosyl tRNA synthetase (TcYRS) SOP; assay type: functional; conditions: 30 µM
[9] = target: Chromo domain-containing protein 1 (Saccharomyces cerevisiae (strain ATCC 204508 / S288c) (Baker's yeast)) (UniProt P32657); assay: ScCHD-1 Enzyme Inhibition Assay; assay type: functional; conditions: 30 µM; further: in the data most compounds retested in dose-response had high values
Chain of Chromo domain-containing protein 1 (Saccharomyces cerevisiae (strain ATCC 204508 / S288c) (Baker's yeast)) (P32657 whole entry, the tested form may be a part): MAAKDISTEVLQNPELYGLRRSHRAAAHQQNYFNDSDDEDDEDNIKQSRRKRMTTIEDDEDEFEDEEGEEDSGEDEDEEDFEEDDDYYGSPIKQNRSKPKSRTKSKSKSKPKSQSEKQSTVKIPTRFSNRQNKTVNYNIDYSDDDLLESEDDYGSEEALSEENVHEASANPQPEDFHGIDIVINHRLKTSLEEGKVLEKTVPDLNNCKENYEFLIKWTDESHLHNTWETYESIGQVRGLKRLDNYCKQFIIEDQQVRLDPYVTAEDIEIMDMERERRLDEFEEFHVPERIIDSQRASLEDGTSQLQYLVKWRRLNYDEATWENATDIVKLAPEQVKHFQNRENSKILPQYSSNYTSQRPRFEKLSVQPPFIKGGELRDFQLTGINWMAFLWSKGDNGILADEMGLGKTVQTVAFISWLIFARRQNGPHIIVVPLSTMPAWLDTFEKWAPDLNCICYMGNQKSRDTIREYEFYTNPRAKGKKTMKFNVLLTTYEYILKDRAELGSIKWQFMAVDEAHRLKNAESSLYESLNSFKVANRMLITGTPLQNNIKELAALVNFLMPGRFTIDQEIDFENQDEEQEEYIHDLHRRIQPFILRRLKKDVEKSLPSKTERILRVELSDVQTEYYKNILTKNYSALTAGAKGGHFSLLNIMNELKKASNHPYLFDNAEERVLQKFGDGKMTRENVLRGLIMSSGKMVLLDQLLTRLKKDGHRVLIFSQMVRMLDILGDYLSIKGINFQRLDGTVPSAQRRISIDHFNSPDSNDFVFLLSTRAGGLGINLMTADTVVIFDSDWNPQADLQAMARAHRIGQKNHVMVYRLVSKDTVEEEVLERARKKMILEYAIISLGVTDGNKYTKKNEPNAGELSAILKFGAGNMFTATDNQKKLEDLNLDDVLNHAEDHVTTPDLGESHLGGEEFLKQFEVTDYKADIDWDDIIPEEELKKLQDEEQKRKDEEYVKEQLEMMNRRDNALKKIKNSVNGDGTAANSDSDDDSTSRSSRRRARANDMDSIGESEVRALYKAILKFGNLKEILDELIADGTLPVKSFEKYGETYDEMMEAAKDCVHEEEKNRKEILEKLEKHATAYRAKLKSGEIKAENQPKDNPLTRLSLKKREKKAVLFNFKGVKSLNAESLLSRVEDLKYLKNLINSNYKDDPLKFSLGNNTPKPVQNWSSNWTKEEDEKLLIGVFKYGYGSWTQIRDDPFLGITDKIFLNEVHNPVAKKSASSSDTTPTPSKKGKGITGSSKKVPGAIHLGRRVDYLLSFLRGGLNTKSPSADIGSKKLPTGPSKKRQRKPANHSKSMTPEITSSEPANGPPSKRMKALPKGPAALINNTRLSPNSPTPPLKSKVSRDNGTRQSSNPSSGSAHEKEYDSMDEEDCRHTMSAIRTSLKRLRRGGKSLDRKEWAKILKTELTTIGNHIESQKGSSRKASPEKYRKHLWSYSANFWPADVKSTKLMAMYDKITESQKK

Chain of Protein translocase subunit SecA (Escherichia coli (strain K12)) (P10408 whole entry): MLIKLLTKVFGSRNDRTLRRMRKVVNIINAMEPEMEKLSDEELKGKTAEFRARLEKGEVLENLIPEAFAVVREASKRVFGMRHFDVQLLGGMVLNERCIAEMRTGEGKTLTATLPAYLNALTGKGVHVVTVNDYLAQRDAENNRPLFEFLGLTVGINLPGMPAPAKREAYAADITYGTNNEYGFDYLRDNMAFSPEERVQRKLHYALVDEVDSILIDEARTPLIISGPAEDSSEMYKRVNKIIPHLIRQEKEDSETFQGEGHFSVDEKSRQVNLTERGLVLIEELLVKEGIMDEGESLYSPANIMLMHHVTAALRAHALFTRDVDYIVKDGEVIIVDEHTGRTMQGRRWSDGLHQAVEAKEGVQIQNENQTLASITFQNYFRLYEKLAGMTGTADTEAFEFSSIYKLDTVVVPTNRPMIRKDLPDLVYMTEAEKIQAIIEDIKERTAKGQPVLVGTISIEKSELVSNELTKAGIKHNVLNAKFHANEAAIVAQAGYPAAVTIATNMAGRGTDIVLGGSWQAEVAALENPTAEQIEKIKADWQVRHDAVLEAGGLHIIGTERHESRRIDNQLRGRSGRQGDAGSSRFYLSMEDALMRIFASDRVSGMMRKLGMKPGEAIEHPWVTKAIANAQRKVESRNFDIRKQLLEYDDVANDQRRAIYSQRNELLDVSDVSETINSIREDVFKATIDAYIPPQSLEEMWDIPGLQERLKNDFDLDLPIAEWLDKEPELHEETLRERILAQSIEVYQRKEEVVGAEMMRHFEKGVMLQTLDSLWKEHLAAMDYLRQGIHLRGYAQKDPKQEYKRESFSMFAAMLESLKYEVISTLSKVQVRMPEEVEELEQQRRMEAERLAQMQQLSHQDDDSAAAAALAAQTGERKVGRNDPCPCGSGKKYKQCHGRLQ

Row | SMILES | Percent Effect [1] [%] | Percent Effect [2] [%] | Percent Effect [3] [%] | Percent Effect [4] [%] | Percent Effect (Trypanosoma cruzi) [%] | Percent Effect [5] [%] | Percent Effect [6] [%] | Percent Effect (Homo sapiens) [%] | Percent Effect [7] [%] | Percent Effect [8] [%] | Percent Effect [9] [%]
1 | Cc1nn(C)c2c(NCc3ccccc3F)nc(C3CC3)nc12 | -4.24 | 13 | 15.3 | 12.8 | 9.14 | -63.5 | 20.6 | 38.1 | -3.23 | 13.6 | -3.61
2 | CCc1nccn1C1CCCN(C(=O)c2cn3c(C)cccc3n2)C1 (stereo not given) | -5.71 | 10.5 | -0.577 | 8.35 | 3.6 | -9.47 | 6.04 | -0.411 | 3.19 | 15.6 | -1.12
3 | COc1ccc(C)cc1CN1CCCC1Cn1nc(C)nc1C (stereo not given) | -5.51 | -3.8 | -7.49 | 4.01 | 2.97 | -0.645 | 16.6 | 46.5 | 8.33 | 12.7 | -26.7
4 | Cn1cccc1C(=O)NCc1cnc2n1CCN(C(=O)N1CCCC1)C2 | -5.97 | 16 | -1.93 | 4.39 | 6.18 | -45 | 7.86 | 3.79 | 2.08 | 12.5 | -6.82
5 | Cc1nnc(NC(=O)NC2CCOc3ccccc32)s1 (stereo not given) | -3.11 | 5.48 | -3.94 | 7.64 | 1.59 | -4.39 | 12.8 | -9.09 | 12.5 | 23.5 | 1.07
6 | CN(Cc1cccc(F)c1)C(=O)CN1CCCCC1Cn1cncn1 (stereo not given) | -1.08 | -2.6 | -0.897 | 5.97 | 1.08 | -4.14 | 9.32 | -1.75 | 4.3 | -1.24 | -0.771
7 | O=S(=O)(Nc1cnn(C2CCOCC2)c1)c1ccc2c(c1)CCO2 | -1.97 | -2.6 | -19.5 | 5.92 | -0.296 | -9.68 | 12 | 13 | 1.06 | -1.28 | -7.66
8 | CCc1n[nH]c(C2CN(C(=O)CCc3cccs3)CCO2)n1 (stereo not given) | -5.44 | 11.4 | -4.01 | -7.1 | 1.74 | 0.645 | 8.23 | 1.68 | 4.17 | 12.7 | -38.8
9 | Cc1nccn1CCC1CCCCN1Cc1ccc(N(C)C)nc1 (stereo not given) | -1.41 | 5.33 | -3.72 | -2.2 | -6.91 | 4.69 | 21.4 | 9.79 | 0.546 | 11.1 | -5.71
10 | CCC(=O)N1CCC(Cc2ccccc2-c2ccccc2)(C(N)=O)C1 (stereo not given) | -3.32 | 13.3 | 10.4 | -2.64 | 3.94 | 7.69 | 8.37 | 16.6 | 1.06 | 16.7 | -4.71
11 | N#CCCCS(=O)(=O)N1CCCC1CC(=O)c1cccs1 (stereo not given) | -2.19 | 2.7 | -3.83 | 2.31 | -1.93 | -3.81 | 3.1 | -1.42 | -0.529 | -4.88 | -0.34
12 | Cc1nn(C)c2c(N3CCN(C(=O)NC4CCCCC4)CC3)ncnc12 | -1.64 | 9.33 | -2.22 | -3.41 | -5.5 | 0.528 | 11.7 | 0.346 | 2.12 | 5.13 | -10.1
13 | CCc1nc2n(n1)CC(Nc1cc(C)nc3ncnn13)CC2 (stereo not given) | -3.29 | 8.22 | -10.8 | 12.4 | 5.68 | 8.64 | 14.4 | 18.4 | 3.23 | 12.5 | -7.89
14 | Cc1nn(C)cc1CN(C)Cc1cc2c(cc1OC(F)F)OCO2 | -4.54 | 0 | -4.17 | -1.2 | 1.07 | -0.744 | -3.18 | -8.11 | -1.07 | 3.7 | -3.28
15 | CC(C)C(C)NC(=O)Nc1ccccc1CN1CCOCC1 (stereo not given) | -7.45 | 2.7 | 0.895 | 4.22 | 1.47 | 2.23 | 2.66 | -10.3 | 6.45 | 11.1 | -3.52
16 | CCOCC(O)CN1CCN(C(=O)C2CC2)CC1 (stereo not given) | -3.95 | 16.2 | 86.5 | -5.78 | 1.04 | -8.42 | 2.52 | 10.7 | 9.36 | 16.1 | -7.42
17 | Cc1nccn1C1CCCN(C(=O)c2ccc3c(c2)COC3)C1 (stereo not given) | -0.738 | -2.7 | -1 | 7.4 | 3.44 | 0.554 | -5.39 | -3.77 | 4.95 | 13.4 | -0.0787
18 | Cc1n[nH]c(C2CN(CC(=O)NCCc3ccsc3)CCO2)n1 (stereo not given) | -1.63 | 5.48 | -9.76 | 0.305 | -3.13 | -0.455 | 20.2 | 8.08 | 4.3 | 15 | -13.8
19 | Cc1n[nH]c(C)c1C1CCCN1C(=O)NCCSC(C)(C)C (stereo not given) | -2.09 | 0 | 3.06 | -3.83 | -1.37 | -0.909 | 0.887 | 4.14 | 3.23 | -2.5 | -1.95
20 | Cc1cnn(CCNCC(O)COc2ccc(Cl)cc2)c1 (stereo not given) | -3.71 | 10.1 | 0.158 | 12.9 | 3.12 | 0.76 | -1.88 | -3.16 | 3.45 | 8.86 | -2.04

From ChEMBL document CHEMBL3988442, “University of Dundee, Small-Polar-MMV Screening Library” (2021)
